Screening results deposited in PubChem by National Center for Advancing Translational Sciences (NCATS).
In the library only some 2.6% were active in any assay of this set; here they are far more common.
TRPV1 agonist: HTS Assay for Compounds that Act as Agonists of the Vanilloid Receptor 1; hit rate 0.19% among 320,000; activation, % at 8.33 µM; AID 540275, 2011; TRPV1-expressing cells, Fluo-8 calcium influx, agonist mode; in the data active = activation above about 80%; inconclusive = between about 30% and that limit
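TRPV1-expressing cells were cultured overnight at 35.5C and loaded with Fluo-8 calcium dye for 40 to 90 min at room temperature. After a 10 s baseline, compound was added and calcium influx was read kinetically for 3 min (ex 480/em 520 nm).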
KCNH2 3.1 block: qHTS for Inhibitors of KCHN2 3.1: Mutant qHTS; AID 720553, 2013; U2OS KCNH2 3.1, thallium flux FluxOr; hits give low values; hit rate 0.95% among 340,000; activity change, % (tested at about 1.8 µM);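 active = maximum activity change below -70%; inconclusive = maximum activity change from -70% to -50%; inactive = maximum activity change above -50%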;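 note: thallium influx rate constant from kinetic fluorescence after stimulation buffer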
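Normalized rate constant (relative to positive and negative DMSO controls) derived from a 2 min kinetic fluorescence read after stimulation; U2OS cells expressing the 3.1 isoform via virus at 1.77 x 10^8 /mL.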
p53 reactivation: qHTS assay for re-activators of p53 using a Luc reporter. H1299 p53-A138V BP100-luciferase reporter, luminescence, 24 h. Potency, µM (highest dose often 92.2 µM), most hits filed as activators. hit rate 0.063% among 320,000. AID 504706, 2011; active = well fitted activation curve with a large enough effect; inconclusive = small, poorly fitted or top-dose-only effect; inactive = no such curve, though single readings can be large or run the other way; note: nearly all actives have a fitted effect of over 45% in size
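p53-null H1299 cells stably carrying temperature-sensitive p53-A138V and a BP100-luciferase reporter were pinned with compounds (4-point, 1:5 series) and held 24 hrs at 37 deg C. Luminescence was read 10 min after detection reagent.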
hERG WT inh: qHTS for Inhibitors of KCHN2 3.1: Wildtype qHTS; U2OS, BacMam KCNH2, thallium flux FluxOr; hits give low values; activity change, % at 1.84 µM; hit rate 0.37% among 340,000; AID 720551, 2013;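 active = maximum activity change below -70%; inconclusive = maximum activity change between -70% and -50%; inactive = maximum activity change above -50%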
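U2OS cells transduced with wild-type KCNH2 virus are loaded with FluxOr dye for 45 min, and thallium flux is measured in kinetic reads before and after stimulation buffer. Rate constants are normalized to DMSO controls.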
ClpP mod: qHTS Assay for Activators of ClpP. ATP-dependent Clp protease proteolytic subunit (Bacillus subtilis (strain 168)), P80244. purified B. subtilis ClpP, FRET peptide cleavage, 20 min. Potency, µM (doses to about 57.5 µM). hit rate 1.9% among 340,000. AID 651965, 2013; active = well fitted falling curve with a large enough effect; inconclusive = small, poorly fitted or top-dose-only effect; inactive = no such curve, though single readings can be large or run the other way; note: the source files actives as falling curves though it sought activators and does not explain the sign; nearly all actives have a fitted effect of over 65% in size
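Purified B. subtilis ClpP, 10 microg/mL final in Tris/HCl pH8 with KCl, BSA, glycerol and Tween-20, cleaved an Abz/nitrotyrosine-quenched decapeptide. Fluorescence (ex 320, em 430) was read at 0 and 20 min at room temperature. Delta was normalized to 5.8 microM ADEP and DMSO/no-enzyme controls.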
TRPV1 PAM: HTS Assay for Compounds that Act as Potentiators of the Vanilloid Receptor 1 | potentiation, % at 8.33 µM | hit rate 0.02% among 320,000 | AID 540277, 2011 | TRPV1-expressing cells, Fluo-8 calcium influx, capsaicin EC20 potentiation; in the data active = potentiation above about 80%; inconclusive = between about 30% and that limit
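TRPV1-expressing cells were cultured overnight at 35.5C and loaded with Fluo-8 calcium dye for 40 to 90 min at room temperature. After a 10 s baseline, compound was added and calcium influx was read kinetically for 3 min (ex 480/em 520 nm).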
Numbers stand for hits; - = inactive; ? = inconclusive; . = not tested or not shown.

SMILES	TRPV1 agonist	KCNH2 3.1 block	p53 reactivation	hERG WT inh	ClpP mod	TRPV1 PAM
CCOC(=O)CCC(NC(=O)c1cncc(O)c1)C(=O)OCC (stereo not drawn)	-	-	-	-	28µM	-
CN(C)c1ccc(/C=N/NC(=S)NCc2ccccc2)cc1	-	-	-	-	18µM	-
CC(=O)N1N=C(c2ccccc2)CC1c1ccccc1[N+](=O)[O-] (stereo not drawn)	-	-	-	-	-	?
N=c1c(C(=O)NCC2CCCO2)cc2c(=O)n3ccccc3nc2n1Cc1ccccc1 (stereo not drawn)	?	-	-	-	-	-
COc1cc(CNCCc2c[nH]c3ccccc23)ccc1OCc1ccc(F)cc1	-	-88	-	-	-	-
CCCCCCCC(=O)N/N=C/c1ccc(Br)cc1	?	-82.5	-	-	-	-
COc1ccccc1N1CCN(C(CNC(=O)C(=O)NCc2ccc(F)cc2)c2cccnc2)CC1 (stereo not drawn)	.	.	.	.	-	.
CCC(CC)C(=O)N(C)c1c(C)nc2c(OCc3ccccc3C)cccn12	.	.	.	.	-	.
COc1ccc(CCNC(=O)COc2ncnc3cc([N+](=O)[O-])ccc23)cc1	-	-107	-	-	-	-
COc1ccccc1C(=O)OCC(=O)Nc1ccc(N2CCCCC2)cc1	.	.	.	.	-	.
N#CCC(=O)Nc1ccc(C(=O)OCC(=O)NC(=O)Nc2ccc3c(c2)OCCO3)cc1	.	-	-	-	-	.
CCOC(=O)c1c(NC(=O)C2C3C=CC(C3)C2C(=O)O)sc2c1CCC(CC)C2 (stereo not drawn)	-	-	-	-	25µM	?
Cc1ccc(Nc2c(-c3c[nH]c4ccccc34)nc3ccccn23)cc1	.	.	.	.	-	.
CCOC(=O)c1ccc(NC(=O)Nc2ccc3c(c2)OCCO3)cc1	-	-	-	-76	-	-
Cc1ccc(NC(=O)CN2CCOCC2)c(Br)c1	-	-	.	-	.	-
CS(=O)(=O)c1ccc2nc(NC(=O)c3ccco3)sc2c1	-	-	?	-	-	-
COc1cc2[nH]c3c(Cl)ncnc3c2cc1OC	-	-	-	-	?	-
CC(C)Oc1ccc(C(CCNCc2ccc(O)cc2)c2ccccc2)cc1 (stereo not drawn)	-	-	-	-	-	-
CC(C)(C)NC(=O)C1c2ccccc2OCC(=O)N1Cc1ccccc1 (stereo not drawn)	.	.	.	.	-	.
CCC[n+]1c(/C=C/c2c(OC)cc(OC)cc2OC)ccc2ccccc21	.	.	.	.	-	.
O=C1CCCCCN1Cc1nnc(SCc2nc3ccccc3s2)n1-c1ccccn1	-	-80	-	-	-	-
Nc1ccccc1N=Cc1ccc(-c2cccc(Cl)c2)o1	117	-	-	-	.	-
O=C(O)Cn1nnc2ccccc21	-	-	-	-	-	-
CC(=O)c1cccc(NC(=O)COC(=O)c2ccccc2OCc2cccc(Br)c2)c1	.	.	.	.	-	.
COc1c(C)cc(C(O)c2ncc(-c3ccc(C(F)(F)F)cc3)[nH]2)cc1C (stereo not drawn)	.	.	.	.	-	.
SMILES	TRPV1 agonist	KCNH2 3.1 block	p53 reactivation	hERG WT inh	ClpP mod	TRPV1 PAM
CC(NC(=O)c1ccccc1[N+](=O)[O-])C1CC2CCC1C2 (stereo not drawn)	-	-	?	-	25µM	-
N=c1c(C(=O)NC2CCCC2)cc2c(=O)n3ccccc3nc2n1Cc1ccccc1	?	-77.1	-	-	-	-
NC(=O)c1ccccc1N=Cc1ccccn1	-	-	-	-	25µM	-
CCC1(C)CC(=O)N(c2ccc(C(=O)O)c(O)c2)C1=O (stereo not drawn)	-	-	-	-	25µM	-
CCn1c(=O)c2ccccc2n(Cc2cccc([N+](=O)[O-])c2)c1=O	-	-	-	-	.	-
N#Cc1c(N)sc2c1CCN(CCc1ccccc1)C2	-	?	-	-	22.4µM	-
O=c1oc2ccc3ccccc3c2cc1-c1nnc(-c2ccccc2)o1	-	-	-	-	14.1µM	-
Cc1ccc2cccc(SCC(=O)N3CCOCC3)c2n1	-	-	-	-	28.2µM	-
COc1ccc(C(NC(=O)COc2ccc(C#N)cc2)c2ccc(OC)cc2)cc1	.	.	.	.	-	.
Cc1c(C(=O)N2CCN(CC(=O)Nc3ccccc3Cl)CC2)oc2ccc(Br)cc12	-	-73.4	-	-	-	-
COc1ccccc1NC(=S)N/N=C1\CC(C)(C)Oc2ccc(O)cc21	-	-	-	-	25µM	-
N#CC1=C(N)SC(N)=C(C#N)C1CCc1ccccc1	-	-	-	-	32µM	-
O=C(CCN1C(=O)C2C3C=CC(C3)C2C1=O)Nc1ccccc1 (stereo not drawn)	-	-	-	-	-	-
CCN(CC)CCOc1cc2c(nn1)Oc1ccccc1N2C	-	-	-	-	13µM	-
O=C(NC1CCN(Cc2ccccc2)CC1)c1cc(S(=O)(=O)N2CCOCC2)ccc1Cl	.	-	.	-	-	.
Cc1nc2nc(NC(=O)c3ccc(C(C)(C)C)cc3)[nH]n2c(=O)c1Cc1ccccc1	.	.	.	.	-	.
Cc1ccc(/C=C(\NC(=O)c2ccc(C)cc2)C(=O)NCCCn2ccnc2)cc1	-	-95	-	-94	.	-
CN(C)C(=O)c1c(-c2ccccc2)oc2ccc(O)cc12	-	-	-	-	20µM	-
COc1cc(NC(=O)CCNS(=O)(=O)c2ccc3c(c2)CCN3C(=O)C2CC2)cc(OC)c1	.	.	.	.	-	.
CCOC(=O)c1c(-c2ccc(Cl)cc2)cn2ccccc12	-	-	-	-	31.6µM	-
Cc1cccc2[nH]c3c(=O)n(CCN4CCNCC4)cnc3c12	-	-	-	-	?	-
O=C(Cn1cc(COc2ccc(-n3cccc3)cc2)nn1)NS(=O)(=O)c1ccccc1C(F)(F)F	.	.	.	.	-	.
CC1=NN(c2nc(N)nc(/C(C#N)=C/c3ccc([N+](=O)[O-])o3)n2)C(C)(C)C1	.	-72	.	-	-	.
CC1(C)CC(NCCN2CCN(C3=CC(=C(C#N)C#N)CC(C)(C)C3)CC2)=CC(=C(C#N)C#N)C1	-	-	-	-	-	-
NC(=S)N/N=C/c1ccc2cccc(OCc3ccccc3)c2n1	-	-	-	-	.	-
Cc1c(C(=O)NCc2cccc(F)c2)oc2c1-c1[nH]ncc1CC2	.	.	.	.	28µM	.
